Shown are actives, neighbours in structure and some others; about 0.9% of the full set was active somewhere.
SRC2 TRFRET art = flags TR-FRET format artefacts in PPARgamma SRC-2 recruitment agonist screen. TR-FRET artefact counter-screen; stronger effect = higher value. 200,000 compounds, 0.4% hits. AID 1049. TR-FRET ratio at 8 µM
SRC3 TRFRET art = counter-screen for PPARgamma SRC-3 recruitment agonists: TR-FRET artefact. TR-FRET ratio at 8 µM. PPARgamma/SRC-3 format; stronger effect = higher value. 99,000 compounds, 0.39% hits. AID 1048
PPARg SRC3 recr = PPARgamma-driven SRC-3 recruitment agonism | P37231 | biochemical PPARgamma/SRC-3 coactivator recruitment assay | activation, % at 8 µM | 200,000 compounds, 0.26% hits; in the data active means activation above about 23%;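 further: 0% = DMSO and 100% = reference agonist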
Target sequence (P37231 whole entry, looked up): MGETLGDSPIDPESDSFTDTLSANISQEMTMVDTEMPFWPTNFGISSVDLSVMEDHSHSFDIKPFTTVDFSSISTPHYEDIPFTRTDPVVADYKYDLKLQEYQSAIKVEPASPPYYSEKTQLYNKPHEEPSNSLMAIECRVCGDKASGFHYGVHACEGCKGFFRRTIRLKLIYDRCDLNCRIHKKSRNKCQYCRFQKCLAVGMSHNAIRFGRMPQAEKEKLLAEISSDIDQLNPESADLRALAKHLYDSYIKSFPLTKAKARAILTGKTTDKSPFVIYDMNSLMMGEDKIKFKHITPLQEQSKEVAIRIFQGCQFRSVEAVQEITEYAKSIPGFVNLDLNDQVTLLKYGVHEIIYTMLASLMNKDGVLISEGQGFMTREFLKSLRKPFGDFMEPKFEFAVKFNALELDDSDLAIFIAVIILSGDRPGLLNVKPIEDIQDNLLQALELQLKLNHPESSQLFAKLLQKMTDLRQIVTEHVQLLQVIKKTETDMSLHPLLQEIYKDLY
PPARg SRC-1 ag = PPARgamma-driven SRC-1 recruitment agonism. PPARgamma-SRC-1 coactivator recruitment biochemical assay. activation, % at 8 µM. 200,000 compounds, 0.41% hits. AID 631; in the data active means activation above about 19%;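 further: 0% = DMSO and 100% = reference agonist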
PPARg SRC2 recr = PPARgamma-driven SRC-2 recruitment agonism; AID 1032; PPARgamma LBD-SRC-2 recruitment, biochemical; activation, % at 8 µM; 200,000 compounds, 0.34% hits; in the data active means activation above about 22%;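 further: 0% = vehicle and 100% = reference agonist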
SRC1 TRFRET art = TR-FRET artefact, counter-screen to PPARgamma/SRC-1 agonist assay; TR-FRET detection artefact counter-screen, emission ratio; stronger effect = higher value; TR-FRET ratio at 8 µM; 99,000 compounds, 0.34% hits; AID 1051; in the data active means TR-FRET ratio above about 2300
PPARg SRC2 conf = confirmation of agonists of SRC-2 recruitment by human PPARgamma. shares compounds with PPARg SRC3 recr. biochemical SRC-2 recruitment by PPARgamma. activation, % at 8 µM. 790 compounds, 52% hits; in the data active means activation above about 22%;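 further: 0% = vehicle alone and 100% = reference agonist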
PPARg SRC1 conf = human PPARgamma SRC-1 recruitment agonism, confirmation; 790 compounds, 43% hits; activation, % at 8 µM; shares compounds with PPARg SRC3 recr; PPARgamma–SRC-1 coactivator recruitment biochemical assay; AID 1300; in the data active means activation above about 20%;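 further: 0% = vehicle wells and 100% = reference agonist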
PPARg SRC3 ag = human PPARgamma SRC-3 recruitment agonism, confirmation; shares compounds with PPARg SRC3 recr; biochemical PPARgamma-SRC-3 coactivator recruitment, agonist mode; activation, % at 8 µM; 790 compounds, 29% hits; in the data active means activation above about 24%;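 further: 0% = vehicle wells and 100% = reference agonist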
An asterisk follows results filed as active; / = no result shown. Unless noted, no stated cut-off is given here; in the data, active means TR-FRET ratio above about 2000; inactive means the rest.

SMILES | SRC2 TRFRET art | SRC3 TRFRET art | PPARg SRC3 recr | PPARg SRC-1 ag | PPARg SRC2 recr | SRC1 TRFRET art | PPARg SRC2 conf | PPARg SRC1 conf | PPARg SRC3 ag
CCOC(=O)CSc1cc(=O)n(C)c2cc(Cl)ccc12 | 3535* | / | 97* | 77* | 68* | / | 43* | 26* | 28*
COCCCn1c(=S)[nH]c2sc3c(c2c1=O)CCCS3 | 2732* | 2497* | 36* | 43* | 44* | 3194* | 57* | 40* | 38*
COc1ccc(CNC(=O)COC(=O)c2cc(-c3ccc(Cl)s3)nc3ccccc23)cc1 | 2696* | / | 17 | 13 | 23* | / | 20 | 16 | 12
CCn1c(=O)cc(SCC(=O)Nc2ccc(OC)c(OC)c2)c2ccccc21 | 2203* | / | 34* | 20* | 42* | / | 48* | 33* | 32*
Cc1ccc(-c2[nH]c3ccccc3c2SCCNC(=O)c2cc3ccccc3oc2=O)cc1 | 1384 | 1709 | 6 | 7 | 4 | 1683 | / | / | /
COC(=O)c1ccc(C(=O)OC)c(NC(=O)CCC(=O)O)c1 | 1558 | / | -7 | 7 | 3 | / | / | / | /
O=C(O)CCN1C(=O)c2ccc(NC(=O)Cc3ccc(Cl)cc3)cc2C1=O | 1420 | 1611 | 3 | 12 | 5 | 1837 | / | / | /
O=C(/C=C/c1ccc(S(=O)(=O)N2CCOCC2)cc1)NC(=S)Nc1ccc(Cl)cc1Cl | 1359 | 1366 | -1 | -2 | -3 | 1391 | / | / | /
O=C(CSc1ncnc2c1oc1ccccc12)Nc1nc2ccccc2s1 | 1783 | / | 39* | 30* | 12 | / | 44* | 31* | 28*
Cc1cccc(OCCOc2ccccc2C=C(C#N)C#N)c1 | 1559 | 1368 | -3 | -7 | -6 | 1616 | / | / | /
CCC(/C=C1\Sc2ccc(OC)cc2N1CCO)=C\c1sc2ccc(OC)cc2[n+]1CCO | 1865 | 1991 | 19 | 23* | 19 | 2291 | 13 | 3 | 8
NS(=O)(=O)c1ccc(CCNC(=O)c2cc(-c3ccccn3)nc3ccc(Br)cc23)cc1 | 1850 | 2530* | 15 | 22* | 11 | 2153 | 5 | 5 | 6
C/C(=N\NC(=O)c1cccc(N/N=C(\C)c2cc(O)ccc2O)c1)c1cc(O)ccc1O | 1443 | 1513 | -1 | -5 | 4 | 1727 | / | / | /
CCC1(C)Cc2c(C#N)c(N)sc(=S)c2CO1 (stereo not drawn) | 1619 | / | 27* | 12 | 13 | / | 6 | 8 | 7
CCOc1cc(CNc2ccc(N3CCCCC3)cc2)cc(Br)c1OCC(=O)NC(C)(C)C | 1719 | 1695 | 4 | 0 | 5 | 2032 | / | / | /
CCOC(=O)C1CCN(CC(=O)N(CC(C)C)c2c(N)n(CC(C)C)c(=O)[nH]c2=O)CC1 | 1614 | 1703 | 5 | 2 | 2 | 1821 | / | / | /
COc1cc(C(=O)Nc2nnc(-c3sccc3C)s2)cc(OC)c1OC | 1729 | / | 15 | 29* | 24* | / | 55* | 43* | 37*
Cc1ccc(C2C(C#N)=C(N)SC(N)=C2C#N)cc1 | 1666 | / | 10 | 9 | 4 | / | / | / | /
CNc1ccccc(-c2ccc3cc4c(cc3n2)OCO4)c1=O | 1473 | 1715 | 4 | 9 | 0 | 1559 | / | / | /
CCOC(=O)C1=NNC2C(=O)N(C3CCCCC3)C(=O)C12 (stereo not drawn) | 1601 | / | -4 | 4 | 0 | / | / | / | /
COC(=O)c1sccc1-c1ccc(/C=N/OC(=O)c2ccccc2)o1 | 2291* | / | 47* | 31* | 56* | / | 56* | 49* | 40*
Cc1onc(-c2ccccc2Cl)c1C(=O)Nc1ccc(F)c(F)c1 | 1401 | / | 18 | 1 | 1 | / | / | / | /
CCOC(=O)Cc1csc(NC(=O)c2sc3nc4c(C)cc(C)cc4cc3c2N)n1 | 1807 | / | 27* | 17 | 10 | / | 9 | 6 | 5
COc1ccc(C)cc1NC(=O)c1ccccc1NS(=O)(=O)c1ccc(Cl)s1 | 1478 | 1784 | 2 | 3 | 7 | 1909 | / | / | /
O=c1oc2cc(O)c(Cl)cc2c2ccccc12 | 4246* | 4295* | 54* | 59* | 102* | 3291* | 55* | 34* | 39*
CC(Nc1ccc(Cl)cc1)c1cc(Cl)ccc1O (stereo not drawn) | 1301 | / | 7 | 1 | 4 | / | / | / | /
Cc1nnc(NC(=O)c2sc3ccccc3c2Cl)s1 | 1652 | / | 16 | 16 | 2 | / | / | / | /

Source: PubChem (The Scripps Research Institute Molecular Screening Center)
